The structures appear in SMILES notation. About 83,000 compounds went through this panel and 20% of them were active in at least one assay; those are over-represented in the sample as a whole.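 A percent growth of 40 corresponds to 60% growth inhibition; 0 means no net growth; -100 means all cells died. Active threshold: below 10.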 A number with no mark means an inactive call. Activity calls are given as the source filed them.

For the first assay, the system named is HCT-15 colon. Put plainly: NCI-60 one-dose screen, 48 h (100 = growth as untreated, 0 = no growth, -100 = all killed). The settings on record: 10 µM unless noted.
For `Nc1cc2nc3ccccc3sc-2cc1=O`, the growth is 55.2%.

For the compound `Cc1noc(C)c1-c1cc(O)cc(C(O)c2ccccc2)c1` (stereo not drawn), the growth was 36.7%.

For the compound `CCCCCC(=O)N(CCCC)CCCC`, the growth is 96.8%.

As for `COc1ccc(/C=N\NC(=O)c2ccncc2)cc1O`, the growth was 107%.

In the case of `O=C(Cn1cc(CN2C(=O)c3ccccc3S2(=O)=O)nn1)Nc1ccc([N+](=O)[O-])cc1Cl`, the growth is 102%.

For `Oc1ccc(Nc2nccc(-c3ccc4ccccc4c3)n2)cc1`, the growth is 16.9%.

For the compound `O=C1C=CC(=O)c2c1nc1n2CCCC1`, the growth is 103%.

Regarding `Cc1cc(Nc2nc(N3CCOCC3)nc3ccccc23)n[nH]1`, the growth is 38.7%.

As to `Cc1ccc(C2CC3c4ccccc4C2C2CCCCN32)cc1` (stereo not drawn), the growth is 99.8%.

As to `Cc1csc2ccc(Cl)cc12`, the growth was 95.6%.

`O=S(=O)(Nc1ccc(F)c(Cl)c1)c1ccc(-c2cnc(C3CC3)o2)cc1`: the growth was 22.3%.

For `CC#Cc1nc2ccccc2c(=O)[nH]1`, the growth is 3.71% (active).

Regarding `C[C@H](CCC(=O)O)[C@H]1CC[C@H]2[C@@H]3CC[C@@H]4/C(=C\c5ccco5)C(=O)/C(=C\c5ccco5)C[C@]4(C)[C@H]3CC[C@]12C`, the growth was 28.5%.

Turning to `Cc1cc(Nc2nc(-c3cccnc3)nc3ccccc23)n[nH]1`, the growth was 29.7%.

Consider `COc1cc(OC)c(/C=C/c2cc[n+](C)c3ccccc23)c(OC)c1`, for which the growth is 90.9%.

Regarding `CCCCCCCCCCCCCCCC[N+]1(CC)CCCC1`, the growth is 22.8%.

For `CC(=O)OCC(=O)C1CCC=CC1OC(C)=O` (stereo not drawn), the growth was 103%.

`COC1C/C(=N\O)C2OC(c3ccccc3)OCC2O1` (stereo not drawn): the growth was 97.8%.

Regarding `CC[C@H](Nc1nc(N)nc(C)c1C#N)c1nc2cccc(NCc3ccc(C(=O)NO)cc3)c2c(=O)n1-c1ccccc1`, the growth is 38.7%.

As for `Cc1nn(-c2ccccc2)c2nc(C)n(-c3ccc(Br)cc3)c(=O)c12`, the growth is 17.4%.

With `Cc1ccc2c(NCCCN(C)C)c3c(C)nn(C)c3nc2c1`, the growth was 29%.

As for `NC(CC(=O)O)C(=O)OCc1ccccc1` (stereo not drawn), the growth is 95.1%.

As to `NCCN1CCN(c2nccc(-c3ccc4ccccc4c3)n2)CC1`, the growth is 4.28% (active).

As to `Nc1ccc(Nc2nccc(-c3ccc4ccccc4c3)n2)cc1`, the growth was 25%.

On to `CCCNc1nc(SC)nc(-c2cccc(N)c2)c1C#N`, for which the growth is 102%.

In the case of `CN(C)CCOc1ccc(-c2nc3ccc(-c4nc5ccc(N6CCN(C)CC6)cc5[nH]4)cc3[nH]2)cc1`, the growth was 101%.

As to `CCCCCCCCCCCCN1CCCC(C)C1` (stereo not drawn), the growth is 61.8%.

On to `COc1ccc(-c2nc(Nc3cc(C)[nH]n3)c3ccccc3n2)cc1`, for which the growth was 42.4%.

Consider `CN[C@@]12CC3(C=CC(=O)C=C3)O[C@]1(Cc1ccc(OC)cc1)N(C)C(=O)N2`, for which the growth was -47.9% (active).

Take `COc1cc2cc(COc3nccc(-c4ccc(Cl)cc4)n3)c(=O)[nH]c2cc1OC`: the growth was 63.6%.

As to `Cc1ccc(S(=O)(=O)N(CCc2ccc(Cl)cc2)S(=O)(=O)c2ccc(C)cc2)cc1`, the growth was 94.5%.

As for `CC[C@H](Nc1cc(C)nc(N)n1)c1nc2cccc(NCc3ccc(C(=O)NO)cc3)c2c(=O)n1-c1ccccc1`, the growth was 92.5%.

Consider `CN1CCCCC1CCN1c2ccccc2Sc2ccc(Br)cc21` (stereo not drawn), for which the growth is 54.6%.

Turning to `O=C1Nc2ccc(Br)cc2C12CC(c1ccccc1)=NN2` (stereo not drawn), the growth is 32.7%.

With `O=C(N/N=C/c1ccc(O)cc1O)c1cccnc1`, the growth is 30.7%.

With `O=C(Nc1ccc(F)cc1)Nc1ccc(CCO)cc1`, the growth was 102%.

In the case of `C[C@@H]1CC[C@@H]2[C@@H]1[C@H](OC(=O)/C=C/c1ccccc1)[C@]1(C3CCCCC3)C[C@@H](OC(=O)CO)[C@@]2(C)O1`, the growth was 66.2%.

Take `O=C1Nc2ccccc2/C1=C/C(=N/c1nnc(-c2ccccc2)s1)c1ccccc1`: the growth was 19.8%.

Take `CCCCCCCCOC(=O)CC[C@@H](C)[C@H]1CC[C@H]2[C@@H]3[C@H](OC(=O)CCN)C[C@@H]4C[C@H](OC(=O)CCN)CC[C@]4(C)[C@H]3C[C@H](OC(=O)CCN)[C@]12C`: the growth was 102%.

Another assay concerns HT29 colon. The description is as above. The settings on record: 10 µM unless noted.
For the compound `Nc1cc2nc3ccccc3sc-2cc1=O`, the growth is 94.1%.

As to `Cc1noc(C)c1-c1cc(O)cc(C(O)c2ccccc2)c1` (stereo not drawn), the growth was 34.6%.

Regarding `CCCCCC(=O)N(CCCC)CCCC`, the growth is 111%.

Turning to `COc1ccc(/C=N\NC(=O)c2ccncc2)cc1O`, the growth was 112%.

Turning to `O=C(Cn1cc(CN2C(=O)c3ccccc3S2(=O)=O)nn1)Nc1ccc([N+](=O)[O-])cc1Cl`, the growth is 108%.

For `Oc1ccc(Nc2nccc(-c3ccc4ccccc4c3)n2)cc1`, the growth was 39.3%.

As to `O=C1C=CC(=O)c2c1nc1n2CCCC1`, the growth was 35.5%.

For the compound `Cc1cc(Nc2nc(N3CCOCC3)nc3ccccc23)n[nH]1`, the growth was 68.4%.

On to `Cc1ccc(C2CC3c4ccccc4C2C2CCCCN32)cc1` (stereo not drawn), for which the growth is 90.4%.

As for `Cc1csc2ccc(Cl)cc12`, the growth is 102%.

Take `O=S(=O)(Nc1ccc(F)c(Cl)c1)c1ccc(-c2cnc(C3CC3)o2)cc1`: the growth was -3.16% (active).

For `CC#Cc1nc2ccccc2c(=O)[nH]1`, the growth is 51.2%.

`C[C@H](CCC(=O)O)[C@H]1CC[C@H]2[C@@H]3CC[C@@H]4/C(=C\c5ccco5)C(=O)/C(=C\c5ccco5)C[C@]4(C)[C@H]3CC[C@]12C`: the growth was 59.6%.

Take `Cc1cc(Nc2nc(-c3cccnc3)nc3ccccc23)n[nH]1`: the growth is 23.4%.

`COc1cc(OC)c(/C=C/c2cc[n+](C)c3ccccc23)c(OC)c1`: the growth was 0.813% (active).

Turning to `CCCCCCCCCCCCCCCC[N+]1(CC)CCCC1`, the growth is -65.7% (active).

`CC(=O)OCC(=O)C1CCC=CC1OC(C)=O` (stereo not drawn): the growth was 107%.

For `COC1C/C(=N\O)C2OC(c3ccccc3)OCC2O1` (stereo not drawn), the growth is 113%.

In the case of `CC[C@H](Nc1nc(N)nc(C)c1C#N)c1nc2cccc(NCc3ccc(C(=O)NO)cc3)c2c(=O)n1-c1ccccc1`, the growth was 3.55% (active).

As to `Cc1nn(-c2ccccc2)c2nc(C)n(-c3ccc(Br)cc3)c(=O)c12`, the growth is -15.7% (active).

Consider `Cc1ccc2c(NCCCN(C)C)c3c(C)nn(C)c3nc2c1`, for which the growth is 18%.

Consider `NC(CC(=O)O)C(=O)OCc1ccccc1` (stereo not drawn), for which the growth was 115%.

On to `NCCN1CCN(c2nccc(-c3ccc4ccccc4c3)n2)CC1`, for which the growth was -33.6% (active).

For the compound `Nc1ccc(Nc2nccc(-c3ccc4ccccc4c3)n2)cc1`, the growth is 14.3%.

Regarding `CCCNc1nc(SC)nc(-c2cccc(N)c2)c1C#N`, the growth is 116%.

Regarding `CN(C)CCOc1ccc(-c2nc3ccc(-c4nc5ccc(N6CCN(C)CC6)cc5[nH]4)cc3[nH]2)cc1`, the growth is 42.4%.

Turning to `CCCCCCCCCCCCN1CCCC(C)C1` (stereo not drawn), the growth is 24%.

`COc1ccc(-c2nc(Nc3cc(C)[nH]n3)c3ccccc3n2)cc1`: the growth was 17.4%.

On to `CN[C@@]12CC3(C=CC(=O)C=C3)O[C@]1(Cc1ccc(OC)cc1)N(C)C(=O)N2`, for which the growth is 8.19% (active).

Take `COc1cc2cc(COc3nccc(-c4ccc(Cl)cc4)n3)c(=O)[nH]c2cc1OC`: the growth was -7.34% (active).

Take `Cc1ccc(S(=O)(=O)N(CCc2ccc(Cl)cc2)S(=O)(=O)c2ccc(C)cc2)cc1`: the growth was 86%.

Consider `CC[C@H](Nc1cc(C)nc(N)n1)c1nc2cccc(NCc3ccc(C(=O)NO)cc3)c2c(=O)n1-c1ccccc1`, for which the growth was 10.2%.

For `CN1CCCCC1CCN1c2ccccc2Sc2ccc(Br)cc21` (stereo not drawn), the growth was 29.8%.

As for `O=C1Nc2ccc(Br)cc2C12CC(c1ccccc1)=NN2` (stereo not drawn), the growth is 12.1%.

Turning to `O=C(N/N=C/c1ccc(O)cc1O)c1cccnc1`, the growth was 46.1%.

`O=C(Nc1ccc(F)cc1)Nc1ccc(CCO)cc1`: the growth is 103%.

For `C[C@@H]1CC[C@@H]2[C@@H]1[C@H](OC(=O)/C=C/c1ccccc1)[C@]1(C3CCCCC3)C[C@@H](OC(=O)CO)[C@@]2(C)O1`, the growth was 38.4%.

Turning to `O=C1Nc2ccccc2/C1=C/C(=N/c1nnc(-c2ccccc2)s1)c1ccccc1`, the growth is -36.3% (active).

As for `CCCCCCCCOC(=O)CC[C@@H](C)[C@H]1CC[C@H]2[C@@H]3[C@H](OC(=O)CCN)C[C@@H]4C[C@H](OC(=O)CCN)CC[C@]4(C)[C@H]3C[C@H](OC(=O)CCN)[C@]12C`, the growth was 39.6%.
